Measurements published in the supplement of paper PMC10981050.
Structures can show the parent of a compound that is named as a salt.

system: OCI-AML2; assay: cell viability relative to vehicle control; higher = less cytotoxic; conditions: 10 µM; SRSF2 genotype: wt/wt
Method in brief: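 Screening covered the Selleck bioactive, kinase and epigenetic probe libraries, less identity-inconsistent compounds, on CRISPR-edited mutant clones and isogenic wild-type clones of four leukaemia lines. Cells, at 2000 per well in 50 µL medium, received a single 10 µM acoustically dispensed dose. After 48 h the supernatant was removed and CellTiter-Glo luminescence was read. Viability was analysed in Genedata Screener as percent of the on-plate vehicle control.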

| SMILES | cell viability [%] |
| --- | --- |
| CCC[C@H](Nc1nc(-c2ccc(NC(=O)NCC)c(OC)c2)ncc1C)c1cccnc1 | 2.78 |
| O=C(O)CCc1ccc(NCc2cccc(Oc3ccccc3)c2)cc1 | 92.7 |
| NC(=O)N/N=C/c1ccc([N+](=O)[O-])o1 [Nitrofurazone (Nitrofural)] | 103 |
| Cc1cnc(C(=O)O)c[n+]1[O-] [Acipimox] | 104 |
| CS(=O)(=O)c1ccc(-c2cnc(N)c(C(=O)Nc3ccccc3)n2)cc1 | 91.7 |
| COCCOc1nc(-c2ccc(Cl)c(Cl)c2)n(-c2ccc(NC(=O)CCl)cc2)n1 [MI-2 (MALT1 inhibitor)] | 0.46 |
| O=C(O)C(S)=Cc1c[nH]c2ccc(F)cc12 | 103 |
| C[C@]1(O)C[C@@H](c2nc(-c3ccc4ccc(-c5ccccc5)nc4c3)c3c(N)nccn32)C1 [OSI-906 (Linsitinib)] | 38.1 |
| O=C(O)/C=C/c1ccc(O)cc1 [p-Coumaric Acid] | 103 |
| c1ccc(-c2ccc(C(c3ccccc3)n3ccnc3)cc2)cc1 (stereo not given) [Bifonazole] | 82.7 |
| Cc1cc(C)c(/C=C2\C(=O)Nc3ccccc32)[nH]1 [Semaxanib (SU5416)] | 39.9 |
| NC[C@@](O)(c1ccc(Cl)cc1)c1ccc(-c2cn[nH]c2)cc1 | 17.4 |
| COc1cc(/C=C/C(=O)CC(=O)/C=C/c2ccc(O)c(OC)c2)ccc1O [Curcumin] | 69.3 |
| Oc1ccc(-c2nc(-c3ccc(F)cc3)c(-c3ccncc3)[nH]2)cc1 | 106 |
| CCN(CC)CCOC(=O)C(c1ccccc1)c1ccccc1 [Adiphenine HCl] | 81.1 |
| C=C1[C@H](O)C[C@H]2[C@@H](/C=C(\C)C(=O)[C@@]3(O)C[C@H](C)[C@H](O)[C@@H]3[C@H]1O)C2(C)C | 101 |
| COc1cccc(C=NCCN=Cc2cccc(OC)c2[O-])c1[O-].[Cl-].[Mn+3] | 101 |
| c1ccc(CNc2nc(NCc3ccccc3)c3ccccc3n2)cc1 | 0.19 |
| CCCC1O[C@@H]2C[C@H]3[C@@H]4CCC5=CC(=O)C=C[C@]5(C)[C@H]4[C@@H](O)C[C@]3(C)[C@]2(C(=O)CO)O1 (stereo not given in full) [Budesonide] | 87.6 |
| Cc1[nH]c(/C=C2\C(=O)Nc3ccccc32)c(C)c1CCC(=O)O [Orantinib (TSU-68, SU6668)] | 84.2 |

| SMILES | cell viability [%] |
| --- | --- |
| CC(=O)Oc1cccc2ccccc12 [1-Naphthyl acetate] | 90.8 |
| CN1CCN(CCOc2cc(OC3CCOCC3)c3c(Nc4c(Cl)ccc5c4OCO5)ncnc3c2)CC1 [Saracatinib (AZD0530)] | 63.4 |
| CC[C@H]1OC(=O)[C@@](C)(F)C(=O)[C@H](C)[C@@H](O[C@@H]2O[C@H](C)C[C@H](N(C)C)[C@H]2O)[C@](C)(OC)C[C@@H](C)C(=O)[C@H](C)[C@H]2N(CCCCn3cc(-c4cccc(N)c4)nn3)C(=O)O[C@]12C [Solithromycin] | 93.5 |
| C[C@@H]1O[C@@H](O[C@H]2[C@H](Oc3cc(O)c(C(=O)CCc4ccc(O)cc4)c(O)c3)O[C@H](CO)[C@@H](O)[C@@H]2O)[C@H](O)[C@H](O)[C@H]1O [Naringin Dihydrochalcone (Naringin DC)] | 111 |
| O=C(Nc1c[nH]nc1-c1nc2ccc(CN3CCOCC3)cc2[nH]1)NC1CC1 | 15.3 |
| Nc1ccccc1NC(=O)c1ccc(CNc2nccc(-c3cccnc3)n2)cc1 [Mocetinostat (MGCD0103)] | 3.29 |
| COc1c2c(cc3oc(COC4OC(CO)C(O)C(O)C4O)cc(=O)c13)OC(C(C)(C)O)C2 (stereo not given) [Prim-o-glucosylcimifugin] | 98.1 |
| CN(CCOc1ccc(CC2SC(=O)NC2=O)cc1)c1ccccn1 (stereo not given) [Rosiglitazone (Avandia)] | 101 |
| CC(C)CC(=O)Nc1n[nH]c2c1CN(C(=O)C1CCN(C)CC1)C2(C)C | 17.8 |
| CC1(C)[C@@H](O[C@H]2O[C@H](C(=O)O)[C@@H](O)[C@H](O)[C@H]2O[C@@H]2O[C@H](C(=O)O)[C@@H](O)[C@H](O)[C@H]2O)CC[C@]2(C)[C@H]3C(=O)C=C4[C@@H]5C[C@@](C)(C(=O)O)CC[C@]5(C)CC[C@@]4(C)[C@]3(C)CC[C@@H]12 [Ammonium Glycyrrhizinate (AMGZ)] | 95.4 |
| CCC(=O)Nc1cccc(Oc2nc(Nc3ccc(N4CCN(C)CC4)cc3OC)ncc2Cl)c1 | 59.2 |
| C[C@]12CC[C@@H]3c4ccc(O)cc4CC[C@H]3[C@@H]1C[C@@H](O)[C@@H]2O [Estriol] | 101 |
| COC(=O)N[C@H](C(=O)N1CCC[C@H]1c1ncc(-c2ccc(-c3ccc(-c4cnc([C@@H]5CCCN5C(=O)[C@@H](NC(=O)OC)C(C)C)[nH]4)cc3)cc2)[nH]1)C(C)C [Daclatasvir Digydrochloride] | 74 |
| O=C(/C=C\n1cnc(-c2cc(C(F)(F)F)cc(C(F)(F)F)c2)n1)NNc1cnccn1 [Selinexor (KPT-330)] | 11.4 |
| C[C@@H]1O[C@@H](OC[C@H]2O[C@@H](Oc3c(-c4ccc(OCCO)c(OCCO)c4)oc4cc(OCCO)cc(O)c4c3=O)[C@H](O)[C@@H](O)[C@@H]2O)[C@H](O)[C@H](O)[C@H]1O [Troxerutin] | 88 |
| O=C1c2c(O)cc(O)cc2OC(c2ccc(O)c(O)c2)C1O (stereo not given) [Taxifolin (Dihydroquercetin)] | 96 |
| COc1cc2oc(-c3ccc(O)cc3)cc(=O)c2c(O)c1[C@@H]1O[C@H](CO)[C@@H](O)[C@H](O)[C@H]1O[C@@H]1O[C@H](CO)[C@@H](O)[C@H](O)[C@H]1O [Spinosin] | 100 |
| O=C(CCNC(=O)c1ccc(OC(F)(F)F)cc1)N[C@@H]1CCCc2ccccc21 | 106 |
| O=C1Nc2ccc(I)cc2C1=Cc1cc(Br)c(O)c(Br)c1 | 90.7 |
| NC(=O)/C(=C/n1cnc(-c2cc(C(F)(F)F)cc(C(F)(F)F)c2)n1)c1cncnc1 | 4.56 |
